Assay results as given in PubChem BioAssay (Tox21).
Several values for one entry are separate records, joined by “and”; a condition that tells them apart may be missing. Equal values may be shown once. Results filed as inconclusive are left out. Entries that show only a call come without a potency. The source holds several records for some structures; these can differ, active in one and inactive in another. Activity calls are given as the source filed them. Unless noted, calls come from the whole dose curve; as a rule, active = well fitted curve in the direction sought with a large enough effect in the repeat runs; inconclusive = weak or mixed curves; inactive = no such curve, though single readings can be large; an effect the other way counts as inactive or inconclusive.

Key:
[1] = qHTS assay to identify small molecule antagonists of the estrogen receptor alpha (ER-alpha) signaling pathway using the BG1 cell line in the presence of 0.1 nM 17-beta-estradiol - cell viability counter screen (AID 1259241); settings: VM7Luc4E2 (BG1) viability, CellTiter-Fluor protease, 22 h, 0.1 nM estradiol agonist added; series mostly up to 92.4 µM; note: nearly all actives have a fitted effect of over 40% in size
Procedure, shortened: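 Following 5 days in phenol red-free medium with charcoal-stripped serum, VM7Luc4E2 cells received test compounds alongside 0.1 nM 17beta-estradiol (final) at 37C for 22 hr. Live cells were then quantified via protease-substrate fluorescence.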

[2] = qHTS assay to identify small molecule antagonists of the androgen receptor (AR) signaling pathway using the MDA cell line in the presence of 0.5 nM R1881 - cell viability counter screen (AID 1259242); settings: MDA-kb2 viability, CellTiter-Fluor protease fluorescence, 16 h; series mostly up to 92.4 µM; note: nearly all actives have a fitted effect of over 45% in size; note: potency is the fitted concentration of half-maximal effect
Procedure, shortened: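 Steps: plate MDA-kb2 cells, rest 5 hr at 37C without CO2; pin in compounds in DMSO; add R1881 to 0.5 nM final; incubate 16 hr; add CellTiter-Fluor, 30 min; read fluorescence.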

[3] = qHTS assay to identify small molecule HDAC inhibitors (AID 1259364); settings: HCT-116 HDAC-Glo I/II luminescence, 2 h; series mostly up to 92.4 µM; note: potency is the fitted concentration of half-maximal effect;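 note: wild-type HCT-116 cells with endogenous class I/II HDAC activity; nearly all actives have a fitted effect of over 45% in size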
Procedure, shortened: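 Cells (HCT-116, wild type) are seeded at 1,500 per well, incubated overnight, treated with compound in DMSO for 2 hr, then developed with HDAC-Glo I/II reagent for 30 min at room temperature.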

[4] = qHTS assay to identify small molecule HDAC inhibitors - cell viability counter screen (AID 1259365); settings: HCT-116 viability, CellTiter-Glo ATP luminescence, 2 h; series mostly up to 92.4 µM; note: nearly all actives have a fitted effect of over 50% in size
Procedure, shortened: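 HCT-116 wild-type, overnight attachment; 2hr drug exposure, 37C; CellTiter-Glo luminescent ATP readout after 30min RT.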

[5] = qHTS assay to identify small molecule agonists of the sonic hedgehog signaling (Shh) pathway - cell viability counter screen (AID 1259366); settings: NIH/3T3 Gli1-Luc viability, CellTiter-Fluor, 24 h; series mostly up to 92.4 µM; note: nearly all actives have a fitted effect of over 50% in size; note: potency is the fitted concentration of half-maximal effect
Procedure, shortened: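 Compounds in DMSO were pin-transferred onto 3T3 Gli1-Luc cells that had settled 4hr; plates then stood 24hr at 37C and 5% CO2. One hour before the end, CellTiter-Fluor was added and fluorescence recorded.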

[6] = qHTS assay to identify small molecule antagonists of the sonic hedgehog signaling (Shh) pathway - cell viability counter screen (AID 1259367); settings: NIH/3T3 Gli1-Luc viability, CellTiter-Fluor, 24 h; series mostly up to 92.4 µM; note: nearly all actives have a fitted effect of over 55% in size; note: potency is the fitted concentration of half-maximal effect
Procedure, shortened: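 Viability was read by CellTiter-Fluor fluorescence in the same wells, reagent added 23 hr into compound treatment and incubated 1 hr at 37C. The 3T3 Gli1-Luc reporter cells (2,000/well) received conditioned medium after compound and ran 24 hr.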

[7] = qHTS assay to identify small molecule agonists of the sonic hedgehog signaling (Shh) pathway (AID 1259368; calls by dose curve; note: nearly all actives have a fitted effect of over 15% in size; note: potency is the fitted concentration of half-maximal effect); settings: NIH/3T3 Gli1-Luc reporter, luciferase, 24 h; series mostly up to 92.4 µM
Procedure, shortened: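 Cells of a mouse NIH/3T3 clone stably expressing luciferase under the Gli1 transcriptional response element are exposed to test chemicals for 24 hr at 37 C. Pathway activation is detected as a rise in luminescence.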

[8] = qHTS assay to identify small molecule antagonists of the sonic hedgehog signaling (Shh) pathway (AID 1259369; calls by dose curve; note: nearly all actives have a fitted effect of over 45% in size; note: potency is the fitted concentration of half-maximal effect); settings: NIH/3T3 Gli1-Luc reporter, Shh antagonist, luminescence 24 h; series mostly up to 92.4 µM
Procedure, shortened: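 Cells are plated and held 4hr at 37 C, compounds (DMSO) are pinned in, conditioned medium is added to stimulate the pathway, and after 24hr luciferase reagent is added for 30min before luminescence is read.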

[9] = qHTS assay to identify small molecule agonists of the androgen receptor (AR) signaling pathway in the presence of an antagonist - cell viability counter screen (AID 1259379); settings: MDA-kb2 viability, CellTiter-Fluor, 16 h; series mostly up to 92.4 µM; note: nearly all actives have a fitted effect of over 25% in size; note: potency is the fitted concentration of half-maximal effect
Procedure, shortened: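 Cytotoxicity is assessed by CellTiter-Fluor in MDA-kb2 cells carrying an MMTV-driven luciferase reporter. Cells receive 3.0uM nilutamide plus compounds at 15 concentrations and incubate 16 hr at 37C without CO2 before fluorescence reading.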

[10] = qHTS assay to identify small molecule agonists of the estrogen receptor beta (ER-beta) signaling pathway - cell viability counter screen (AID 1259380); settings: ER-beta-bla HEK293T viability, CellTiter-Glo luminescence, 16 h; series mostly up to 92.4 µM; note: nearly all actives have a fitted effect of over 30% in size; note: potency is the fitted concentration of half-maximal effect
Procedure, shortened: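 Cytotoxicity is measured in parallel with the reporter screen: after 16 hr compound exposure at 37C and a 2 hr LiveBLAzer step, CellTiter-Glo is added to the same ER-beta-UAS-bla HEK293T wells and luminescence read after 30 min.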

[11] = qHTS assay to identify small molecule antagonists of the estrogen receptor beta (ER-beta) signaling pathway - cell viability counter screen (AID 1259382); settings: ER-beta-UAS-bla HEK293T viability, CellTiter-Glo luminescence, 16 h; series mostly up to 92.4 µM;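 note: HEK293T cells carrying ER-beta-UAS-bla reporter stimulated with estradiol; nearly all actives have a fitted effect of over 55% in size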
Procedure, shortened: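 Cytotoxicity counter screen multiplexed with the beta-lactamase antagonist assay: GripTite HEK293T ER-beta-bla cells were treated 16 hr with test chemicals in the presence of 1nM 17-beta-estradiol, and viability was measured by CellTiter-Glo.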

[12] = qHTS assay to identify small molecule agonists or antagonists of the thyroid stimulating hormone receptor (TSHR) signaling pathway - wild type cell line counter screen (AID 1259384; calls by dose curve); settings: HEK293 wild type, cAMP HTRF counter-screen, stronger effect = higher value; series mostly up to 92.4 µM
Procedure, shortened: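 Counter screen in untransfected Hek293: compounds (15-point titration, triplicate) plus phosphodiesterase inhibitor Ro20-1724 added after 18 h plating; 30 min RT. Intracellular cAMP via competitive d2/cryptate immunoassay, 1 h incubation.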

[13] = target: Thyrotropin receptor (Homo sapiens) (UniProt P16473); assay: qHTS assay to identify small molecule antagonists of the thyroid stimulating hormone receptor (TSHR) signaling pathway (AID 1259385; calls by dose curve; note: nearly all actives have a fitted effect of over 20% in size); settings: TSHR-HEK293 cAMP HTRF, TSH-stimulated antagonist mode; series mostly up to 92.4 µM
Thyrotropin receptor (Homo sapiens), sequence (P16473 whole entry, looked up): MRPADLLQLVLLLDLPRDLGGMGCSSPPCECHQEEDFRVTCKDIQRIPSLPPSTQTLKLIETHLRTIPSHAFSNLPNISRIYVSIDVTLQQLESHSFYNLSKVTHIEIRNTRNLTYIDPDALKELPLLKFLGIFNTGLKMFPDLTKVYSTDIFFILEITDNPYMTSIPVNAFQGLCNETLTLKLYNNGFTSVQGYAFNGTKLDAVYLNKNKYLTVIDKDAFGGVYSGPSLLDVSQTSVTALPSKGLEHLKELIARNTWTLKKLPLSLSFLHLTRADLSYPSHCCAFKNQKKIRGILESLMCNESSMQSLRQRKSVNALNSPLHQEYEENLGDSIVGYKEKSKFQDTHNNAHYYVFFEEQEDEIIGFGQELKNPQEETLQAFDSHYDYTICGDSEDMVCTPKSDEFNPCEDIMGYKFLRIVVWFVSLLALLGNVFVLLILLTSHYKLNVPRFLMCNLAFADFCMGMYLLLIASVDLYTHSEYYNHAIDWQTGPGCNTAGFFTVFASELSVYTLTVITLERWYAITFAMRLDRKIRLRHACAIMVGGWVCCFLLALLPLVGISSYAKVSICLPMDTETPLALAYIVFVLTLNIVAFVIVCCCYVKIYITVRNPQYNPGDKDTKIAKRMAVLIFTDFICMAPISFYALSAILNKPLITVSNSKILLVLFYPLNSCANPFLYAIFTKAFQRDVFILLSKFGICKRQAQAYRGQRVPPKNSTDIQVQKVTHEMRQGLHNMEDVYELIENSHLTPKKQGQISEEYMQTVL
Procedure, shortened: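 Antagonist mode: compound-treated TSHR-expressing HEK293 cells were stimulated with 1.5 ng/mL TSH (final) in presence of Ro20-1724 for 30 min at RT. HTRF cAMP detection after 1 h; each compound tested at 15 concentrations, triplicate.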

[14] = qHTS assay to identify small molecule agonists of the estrogen receptor alpha (ER-alpha) signaling pathway in the presence of an antagonist - cell viability counter screen (AID 1259386); settings: VM7Luc4E2 viability, CellTiter-Fluor fluorescence, 22 h; series mostly up to 92.4 µM;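 note: cells exposed to compounds for 22 h at 37 °C before the viability read; nearly all actives have a fitted effect of over 30% in size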; note: potency is the fitted concentration of half-maximal effect
Procedure, shortened: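 Cytotoxicity was measured in parallel with the ERE-luciferase agonist screen, in the same wells. The cells were VM7Luc4E2, which endogenously express ER-alpha, and treatment was with compounds plus 10.0nM ICI-182,780 for 22hr.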

[15] = target: Estrogen receptor beta (Homo sapiens) (UniProt Q92731); assay: qHTS assay to identify small molecule agonists of the estrogen receptor beta (ER-beta) signaling pathway (AID 1259377; active = well fitted activation curve with a large enough effect in the signal ratio in the repeat runs, not every such curve was filed as active; the % refers to the signal ratio); settings: ER-beta-UAS-bla HEK293T, beta-lactamase FRET ratio, 16 h; series mostly up to 92.4 µM
Estrogen receptor beta (Homo sapiens), sequence (Q92731 whole entry, looked up): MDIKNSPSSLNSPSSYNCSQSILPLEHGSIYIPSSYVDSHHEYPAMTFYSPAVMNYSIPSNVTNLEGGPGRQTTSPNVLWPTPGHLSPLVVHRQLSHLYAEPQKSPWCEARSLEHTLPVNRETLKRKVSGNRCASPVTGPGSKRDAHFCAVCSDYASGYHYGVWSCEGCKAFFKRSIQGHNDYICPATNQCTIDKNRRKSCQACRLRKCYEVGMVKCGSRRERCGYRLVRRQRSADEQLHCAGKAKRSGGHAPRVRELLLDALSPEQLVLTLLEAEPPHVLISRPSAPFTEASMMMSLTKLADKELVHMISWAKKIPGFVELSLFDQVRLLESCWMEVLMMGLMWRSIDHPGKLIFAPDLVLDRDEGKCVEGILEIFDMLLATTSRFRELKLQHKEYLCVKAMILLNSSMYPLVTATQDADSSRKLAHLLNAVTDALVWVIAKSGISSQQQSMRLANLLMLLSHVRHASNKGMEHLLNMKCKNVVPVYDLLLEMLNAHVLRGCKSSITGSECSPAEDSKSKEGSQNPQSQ
Procedure, shortened: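 qHTS in ER-beta-UAS-bla HEK293T cells: 6 hr settling, then 16 hr compound at 37C, then LiveBLAzer substrate 2 h at RT before fluorescence reading.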

[16] = target: Estrogen receptor beta (Homo sapiens) (UniProt Q92731); assay: qHTS assay to identify small molecule antagonists of the estrogen receptor beta (ER-beta) signaling pathway (AID 1259378; active = well fitted inhibition curve with a large enough effect in the signal ratio in the repeat runs, not every such curve was filed as active; the % refers to the signal ratio); settings: ER-beta-UAS-bla HEK293T, beta-lactamase FRET ratio, 16 h; series mostly up to 92.4 µM
Procedure, shortened: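 Antagonist mode: compounds added to beta-lactamase reporter HEK293T ER-beta-UAS cells stimulated with E2 (1nM final), 16 hr at 37C. LiveBLAzer B/G FRET substrate, 2 hours room temperature, fluorescence read-out.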

[17] = qHTS assay to identify small molecule phospholipidosis (PLD) inducers (AID 1259344; active = well fitted curve in the direction sought with a large enough effect; an effect the other way counts as inactive or inconclusive); settings: HepG2 phospholipidosis, LipidTOX Red imaging, 24 h; series mostly up to 38.3 µM
Procedure, shortened: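 Phospholipid accumulation was scored by imaging: fixed, Hoechst-counterstained HepG2 cells stained with LipidTOX Red after 24 h compound exposure at 37 C. Read-outs were pit count and pit intensity per well or per cell, with amiodarone and DMSO controls.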

[18] = target: Estrogen receptor (Homo sapiens) (UniProt P03372); assay: qHTS assay to identify small molecule antagonists of the estrogen receptor alpha (ER-alpha) signaling pathway using the BG1 cell line in the presence of 0.1 nM 17-beta-estradiol (AID 1259244); settings: VM7Luc4E2 (BG1) ERE-luciferase, antagonist mode, 0.1 nM E2, 22 h; series mostly up to 92.4 µM; note: nearly all actives have a fitted effect of over 50% in size; note: potency is the fitted concentration of half-maximal effect
Estrogen receptor (Homo sapiens), sequence (P03372 whole entry, looked up): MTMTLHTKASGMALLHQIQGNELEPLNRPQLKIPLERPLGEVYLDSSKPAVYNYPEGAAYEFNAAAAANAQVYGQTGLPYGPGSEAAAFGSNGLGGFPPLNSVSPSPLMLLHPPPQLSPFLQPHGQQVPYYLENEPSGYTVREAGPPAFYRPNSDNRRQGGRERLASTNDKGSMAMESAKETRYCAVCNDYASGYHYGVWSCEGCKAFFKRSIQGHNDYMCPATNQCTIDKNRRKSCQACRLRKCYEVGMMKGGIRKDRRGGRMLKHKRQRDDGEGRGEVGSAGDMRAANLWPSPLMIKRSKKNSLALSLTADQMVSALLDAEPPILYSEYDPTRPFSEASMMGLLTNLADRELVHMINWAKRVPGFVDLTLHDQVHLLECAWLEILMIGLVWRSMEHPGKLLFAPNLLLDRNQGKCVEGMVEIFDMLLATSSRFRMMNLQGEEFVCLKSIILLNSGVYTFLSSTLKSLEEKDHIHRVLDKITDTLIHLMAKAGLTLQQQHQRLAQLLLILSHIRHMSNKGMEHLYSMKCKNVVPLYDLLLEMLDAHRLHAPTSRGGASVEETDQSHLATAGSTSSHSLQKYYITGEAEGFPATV
Procedure, shortened: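 Antagonist mode: compounds in DMSO are pinned onto VM7Luc4E2 reporter cells, 0.1 nM final 17beta-estradiol is added, and after 22 h at 37C luciferase luminescence is measured with ONE-Glo.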

[19] = target: Estrogen receptor (Homo sapiens) (UniProt P03372); assay: qHTS assay to identify small molecule agonists of the estrogen receptor alpha (ER-alpha) signaling pathway in the presence of an antagonist (AID 1259383; calls by dose curve; note: top concentration of the series differs between compounds; nearly all actives have a fitted effect of over 15% in size); settings: VM7Luc4E2 cells, ERE-luciferase, +ICI-182,780, 22 h; series mostly up to 92.4 µM
Procedure, shortened: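 Agonist-mode confirmation in the presence of the ER antagonist ICI-182,780 at 10.0nM final. Breast-derived VM7Luc4E2 reporter cells were exposed to compounds for 22hr, and ERE-driven luciferase was quantified by luminescence.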

SMILES	Potency [1]	Potency [2]	Potency [3]	outcome [4]	Potency [5]	Potency [6]	Potency [7]	Potency [8]	Potency [9]	Potency [10]	Potency [11]	outcome [12]	outcome [13]	Potency [14]	Potency [15]	Potency [16]	outcome [17]	Potency [18]	Potency [19]
Oc1cc(Cl)ccc1Cl	inactive	inactive	inactive	inactive	inactive	inactive	inactive	inactive	inactive	inactive	inactive	inactive	inactive	inactive					
CCCCCc1cc(O)cc(O)c1	inactive	inactive	inactive	inactive	inactive and 30.6 µM (active)	30.6 µM (active)	inactive	24.4 µM (active) and 19.3 µM (active)	inactive	inactive	inactive		inactive	inactive					
CN(C)C(=O)Nc1ccc(Cl)cc1	inactive	inactive	inactive	inactive	inactive	inactive	inactive	inactive		inactive	inactive		inactive	inactive	inactive	inactive			
Nc1ccc(Cl)c(Cl)c1	inactive	inactive	inactive	inactive	inactive	inactive	inactive	inactive		inactive	inactive	inactive	inactive	inactive	inactive	inactive			
CCC(C)c1ccc(O)cc1 (centres undefined)	inactive	inactive	inactive	inactive	inactive	inactive	inactive	inactive	inactive	inactive	inactive			inactive	inactive	inactive			
CCCCN(CC)c1c([N+](=O)[O-])cc(C(F)(F)F)cc1[N+](=O)[O-]	inactive	inactive	inactive	inactive	inactive	inactive	inactive	inactive	inactive	inactive	inactive		inactive	inactive	inactive	inactive			
CCOC(=S)S	inactive	inactive		inactive	38.6 µM (active) and 20.6 µM (active)	30.6 µM (active) and 25.9 µM (active)	inactive	10.9 µM (active) and 13 µM (active)		10.3 µM (active)		inactive	inactive	inactive	inactive				
CCOc1cc(C=O)ccc1O	inactive	inactive		inactive	inactive	inactive	inactive	inactive	inactive	inactive	inactive	inactive	inactive	inactive			inactive		
C=CCc1ccc2c(c1)OCO2	inactive	inactive	inactive	inactive	inactive	inactive	inactive	inactive	inactive	inactive	inactive	inactive	inactive	inactive					
CN(C)c1ccc(C(=O)c2ccc(N(C)C)cc2)cc1	inactive	inactive	inactive and 48.6 µM (active)	inactive	inactive	inactive and 21.7 µM (active)	inactive	inactive and 24.3 µM (active)		inactive	inactive		inactive		inactive	inactive			
Cc1cc(C)cc(C)c1	inactive	inactive	inactive	inactive	inactive	inactive	inactive	inactive	inactive	inactive	inactive		inactive	inactive	inactive	inactive			
CCC(C)c1cc([N+](=O)[O-])cc([N+](=O)[O-])c1O (centres undefined)		inactive and 15.4 µM (active)	inactive	inactive	inactive and 43.3 µM (active)	inactive and 24.3 µM (active)	inactive	inactive and 12.2 µM (active)	inactive and 21.7 µM (active)	inactive	inactive	inactive	inactive	inactive and 24.3 µM (active)	inactive	inactive		inactive and 17.2 µM (active)	inactive
CC(C)(c1cc(Cl)c(O)c(Cl)c1)c1cc(Cl)c(O)c(Cl)c1	inactive	inactive	inactive	inactive	inactive	inactive	inactive	30.6 µM (active) and 34.4 µM (active)	inactive	inactive	inactive		inactive	inactive					
Cc1ccc(N)c(N)c1	inactive	inactive		inactive	inactive		1.73 µM (active) and 1.54 µM (active)	24.4 µM (active)	inactive	inactive	inactive			inactive	inactive				
